Screens as filed in PubChem BioAssay.
Rev-erbA mod: Rev-erb alpha (human) modulation; Rev-erbα–FITC-DNA binding, fluorescence polarization, 90 min; AID 1259318; P20393; 370,000 compounds, 0.79% hits; activity, % at 10 µM;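 active means activity above about 14%, limit read from the data; passing the limit was not always enough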;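 further: 0% = DMSO wells with 35 nM protein and 100% = DMSO wells with 750 nM protein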
PKA-R1A act: activators of PKA-R1A complex; PKA-R1A dissociation, Cy5-IP20 fluorescence polarization; scaled: DMSO 0%, 113 µM cGMP 100%; 340,000 compounds, 0.083% hits; AID 504707; activation, % at 11.4 µM; P00514+P68181;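 active means percent activation above the mean of all tested compounds plus 3 SD, cut at about 19% in these data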;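 further: higher means more PKAc released from R1A so a rise in polarization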
PKA-R2B activ: PKA-R2B complex activation. P22694+P31323. PKA-R2B holoenzyme dissociation, Cy5-IP20 fluorescence polarization; R2B truncated from residue 108, S112A mutant; 0% DMSO only, 100% 113 µM cGMP. activation, % at 11.4 µM. 340,000 compounds, 0.079% hits. AID 504700;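 active means activation above a cutoff set at the mean over all compounds plus 3 SD, cut at about 18% in these data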;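 further: higher means more holoenzyme dissociation and a rise in polarization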
Target sequence (P31323 whole entry, looked up, other chains not shown, the tested form may be a part): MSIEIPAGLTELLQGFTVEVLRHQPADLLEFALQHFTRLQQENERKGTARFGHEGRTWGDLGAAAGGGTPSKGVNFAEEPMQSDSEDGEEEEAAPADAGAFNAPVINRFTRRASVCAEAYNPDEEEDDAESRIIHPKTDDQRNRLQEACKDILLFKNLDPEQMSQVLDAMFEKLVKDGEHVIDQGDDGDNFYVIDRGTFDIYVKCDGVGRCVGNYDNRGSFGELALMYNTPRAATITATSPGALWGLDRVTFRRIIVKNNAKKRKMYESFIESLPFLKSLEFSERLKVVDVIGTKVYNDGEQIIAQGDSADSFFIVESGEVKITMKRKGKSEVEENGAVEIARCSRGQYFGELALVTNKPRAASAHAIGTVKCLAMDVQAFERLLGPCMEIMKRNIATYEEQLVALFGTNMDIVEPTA
PG9 binder: binds the HIV-1 gp120 antibody PG9; TR-FRET gp120-PG9 antibody binding; inhibition, % at 6.7 µM; 360,000 compounds, 0.43% hits; AID 624416; in the data active means inhibition above about 8.5%
PG9 binder conf: confirmation of small molecules binding HIV-1 gp120 antibody PG9; shares compounds with PG9 binder; TR-FRET PG9 antibody binding, biochemical; inhibition, % at 6.7 µM; 1,500 compounds, 90% hits; in the data active means inhibition above about 9%
PGV04 counter: counter-screen for PG9 binders: binding control antibody PGV04 | shares compounds with PG9 binder | TR-FRET PGV04 antibody-gp120 binding, biochemical | inhibition, % at 6.7 µM | 1,500 compounds, 95% hits | AID 651604; in the data active means inhibition above about 9.5%
PG9 binder DR: small molecules binding HIV-1 gp120 antibody PG9; IC50, µM; 95 tested, under 10 active; AID 651848; shares compounds with PG9 binder; TR-FRET PG9 antibody-gp120 binding inhibition; in the data active means IC50 below about 10 µM
PGV04 DR counter: binds control antibody PGV04 in PG9 counter-screen | shares compounds with PG9 binder | TR-FRET binding to control antibody PGV04 | IC50, µM | 95 compounds, 20% hits | AID 651937
PG126 binding DR: counter-screen for PG9 binders: binding to control antibody PG126; shares compounds with PG9 binder; TR-FRET binding to antibody PG126, counterscreen; IC50, µM; 95 compounds, 20% hits; AID 651939
NR1D1 mod conf: Rev-erb alpha (human) modulation, hit confirmation; Rev-erb alpha FITC-DNA binding, fluorescence polarization, 90 min; 3,000 compounds, 61% hits; activation, % at 25 µM; shares compounds with Rev-erbA mod;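 active means activation at or above a set limit, or at least 3 SD above the negative control mean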;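 further: 0% = 35 nM protein with DMSO and 100% = 750 nM protein high control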
RORg counter: RORgamma DNA-binding activity, dose-response counter-screen; shares compounds with Rev-erbA mod; purified RORgamma protein-FITC-DNA binding, fluorescence polarization; IC50, µM; 910 compounds, 8% hits; AID 1259320;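 active means Compounds whose fitted half-maximal concentration for disrupting protein-DNA binding is below 10 micromolar; the record names Rev-erb in its text, so the target is in doubt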
Numbers without * were called inactive; i = inactive; nt = not tested or not shown. A selection: hits, their analogues and other compounds. The true share with any hit is near 1.2%. Unless noted, no stated cut-off is given here; in the data, active means IC50 below about 9 µM; inactive means the rest.

SMILES	Rev-erbA mod	PKA-R1A act	PKA-R2B activ	PG9 binder	PG9 binder conf	PGV04 counter	NR1D1 mod conf	RORg counter	others
Cc1ccc(C(=O)Nc2ccc3c(c2)OCO3)cc1Cl	23.6*	5.3	4.8	21.4*	18.1*	22.4*	6.6	nt
COc1ccc2oc(C(=O)Nc3ccc(N4CCOCC4)cc3)c(C)c2c1	-4.7	-4.1	4.4	-0.8	nt	nt	nt	nt
C[C@@H]1CC2C3CCC4=CC(=O)C=C[C@]4(C)[C@@]3(F)[C@@H](O)C[C@]2(C)[C@H]1C(=O)CO (stereo not given in full)	0.6	nt	nt	nt	nt	nt	nt	nt
CCc1nc(SCC(=O)NCc2ccco2)c2c3c(sc2n1)CCCC3	46.1*	-0.5	-0.7	57.0*	42.2*	64.3*	55.3*	>40
C[C@H](O)[C@@H]1CN2CCc3c([nH]c4c(-c5ccccc5)cccc34)[C@@H]2C[C@@H]1N(C)C(=O)c1ccco1	-4.9	nt	nt	nt	nt	nt	nt	nt
COc1ccc(OCCSc2nc3ccccc3c(=O)[nH]2)cc1	29.2*	-8.0	3.3	58.3*	53.4*	65.5*	21.3*	nt
COc1ccc(CCNC(=O)c2cc3c(C)nn(-c4ccccc4)c3s2)cc1OC	-4.3	nt	nt	nt	nt	nt	nt	nt
Cc1ccc(C(=O)Nc2nc3ccc(S(C)(=O)=O)cc3s2)cc1C	25.6*	-4.2	-10.4	20.7*	32.2*	50.9*	21.3*	nt
CCCCNc1c2c3c(cccc3n(C)c1=O)C(=O)c1ccccc1-2	nt	-6.8	-4.9	nt	nt	nt	nt	nt
O[C@@H]1CN(C2CCN(Cc3ccccc3)CC2)CC[C@H]1N1CCCCCC1	-1.0	-6.3	2.6	-4.3	nt	nt	nt	nt
N#Cc1c(N)nc(SCC(=O)NCCc2ccccc2)c(C#N)c1-c1cccs1	51.5*	-5.1	-1.6	39.6*	38.2*	62.1*	42.7*	>40
c1ccc(-c2c[nH]c3ccc(OCc4ccc5ccccc5n4)c(-c4ccccc4)c23)cc1	4.0	nt	nt	nt	nt	nt	nt	nt
COc1ccc(-c2nnc(NC(=O)C(C)C)s2)c(OC)c1	38.0*	0.2	-5.8	12.5*	20.1*	30.1*	28.2*	>40
CCn1c(COc2ccccc2)nnc1SCC(=O)Nc1ccc(S(=O)(=O)Nc2cc(C)nc(C)n2)cc1	1.6	nt	nt	nt	nt	nt	nt	nt
CCCCCCCCCC(=O)OC1(c2ccc(Cl)cc2)CCN(CCCC(=O)c2ccc(F)cc2)CC1	-6.9	nt	nt	nt	nt	nt	nt	nt
COc1ccc(CNC(=O)CCCn2c(=S)[nH]c3cc4c(cc3c2=O)OCO4)cc1	56.4*	-0.9	5.7	25.9*	17.0*	20.8*	35.9*	>40
COc1cc(NC(=O)CCCn2c(=S)[nH]c3ccccc3c2=O)cc(OC)c1OC	3.5	-3.3	3.6	-0.4	nt	nt	nt	nt
Cc1sc2nc(SCC(=O)NCc3ccco3)n(-c3ccccc3)c(=O)c2c1C	101.8*	-15.0	-2.9	51.0*	57.9*	75.4*	85.1*	nt
C=CCn1c(NC(=O)c2ccc(C)cc2)nc2ccccc21	27.3*	-6.9	-5.5	39.5*	26.3*	40.3*	-0.8	nt
O=C(COC(=O)c1n[nH]c2ccccc12)NC(=O)NC12CC3CC(CC(C3)C1)C2	17.1*	-0.1	-2.4	17.5*	21.6*	31.3*	31.3*	nt
CC1CCC2(CC1)CCN(CCCOC(=O)Nc1ccc3c(c1)OCO3)C2=O (stereo not given)	1.8	nt	nt	nt	nt	nt	nt	nt
O=C(COc1ccc(Cl)cc1Cl)Nc1ccc(-c2ccc(N3CCOCC3)nn2)cc1	-20.6	6.1	5.0	-7.9	nt	nt	nt	nt
O=C(CCCCCn1c(=S)[nH]c2ccc(N3CCOCC3)cc2c1=O)NCc1ccc2c(c1)OCO2	22.3*	-9.1	-2.3	20.9*	16.5*	23.8*	-24.8	nt
Cc1ccccc1Nc1nn2c(=O)c3ccccc3nc2s1	37.2*	-9.8	-7.5	35.9*	31.1*	47.1*	18.6*	nt
CCN(Cc1cn(Cc2ccccc2)nn1)S(=O)(=O)c1ccc(N2CCCC2)cc1Br	8.6	nt	nt	nt	nt	nt	nt	nt
SMILES	Rev-erbA mod	PKA-R1A act	PKA-R2B activ	PG9 binder	PG9 binder conf	PGV04 counter	NR1D1 mod conf	RORg counter	others
Cc1ccc(C(=O)OCc2cc3ccccc3[nH]c2=O)cc1	23.1*	-11.3	-4.2	15.1*	24.4*	31.1*	16.7*	nt
Cc1cnc(NC(=O)CC2CCCC2)s1	-3.6	-0.1	0.0	0.5	nt	nt	nt	nt
CCOc1ccc(OCC)c(NC(=O)c2[nH]c(C)c(C(C)=O)c2C)c1	59.0*	1.2	3.4	15.9*	10.9*	8.2	51.5*	>40	PG9 binder DR=>67;PGV04 DR counter=3.55*;PG126 binding DR=3.91*
COc1ccccc1N(C)S(=O)(=O)c1ccc(C(=O)Nc2nc(C)c(C(C)=O)s2)cc1	103.6*	-7.3	-3.7	39.6*	41.2*	60.9*	87.3*	>40
O=C(Cn1c(=S)[nH]c2ccccc2c1=O)N1CCc2ccccc2C1	34.8*	1.4	11.3	32.1*	33.0*	51.4*	22.8*	nt
Cc1cc2nc(-c3ccc(SCC(=O)Nc4ccc(S(=O)(=O)N5CCCC5)cc4)nc3)[nH]c2cc1C	30.9*	3.9	8.2	16.1*	8.3	27.1*	31.8*	nt
Clc1ccccc1Nc1nc(NCc2ccccc2)nc2ccsc12	21.4*	nt	nt	18.1*	27.1*	35.6*	5.1	nt
COc1ccc(-c2cc(-c3ccccc3)c(C#N)c(SCC(=O)Nc3ncc(C)s3)n2)cc1	25.9*	-4.1	-11.2	27.5*	6.2	10.0*	42.1*	>40
O=S1(=O)c2c(cccc2N2CCC[C@@H]2CO)OCCCN1C1CC1	2.2	nt	nt	nt	nt	nt	nt	nt
CCCCCCCCN1C(=O)[C@@H](CC(=O)N2CCN(C(=O)C3CC3)CC2)C[C@@]2(C(=O)OC)C1=C[C@H](C(C)C)O[C@@H]2C1CC1	-6.0	nt	nt	nt	nt	nt	nt	nt
COc1ccc(-c2c(C)nc3c(-c4ccsc4)cnn3c2N)cc1	107.9*	6.0	-4.3	36.4*	7.8	16.0*	65.8*	>40
CCOC(=O)N1CCN(C(=O)C[C@H]2C[C@@]3(C(=O)OC)C(=C[C@H](COCc4ccccc4)O[C@@H]3C)N(CCc3ccc(OC)c(OC)c3)C2=O)CC1	2.1	nt	nt	nt	nt	nt	nt	nt
O=C(O)CCCN1CCC(O[C@@H](c2ccc(Cl)cc2)c2ccccn2)CC1	-10.8	nt	nt	nt	nt	nt	nt	nt
